# PubChem BioAssay (EPA / NIEHS)
# The source made the active and inactive calls. Rule for the calls: active = hit-call score of the fitted dose curve at least 0.9, where 1 is the maximum; inactive = score below 0.9.
# Read-out: Monokine induced gamma interferon (MIG), CXCL9 (gene 4283)
# Assay: BSK_BE3C_MIG: BioMAP Diversity Plus: BE3C Assay for Monokine induced gamma interferon (MIG) Biomarker Activity (AID 2283035)
# Settings: primary human bronchial epithelial cells; actives raise or lower the signal
# Procedure: BSK_BE3C is a cell-based, multiplexed-readout assay that uses bronchial epithelial cell, a human lung primary cell, with measurements taken at 24 hours after chemical dosing in a 96-well plate.BSK_BE3C_MIG is an assay component measured in the BSK_BE3C assay. It measures MIG antibody related to regulation of gene expression using ELISA technology.Data from the assay component BSK_BE3C_MIG was analyzed into 1 assay endpoint. This assay endpoint, BSK_BE3C_MIG, was analyzed with bidirectional fitting relative to DMSO as the negative control and baseline of activity. Using a type of binding reporter, gain or loss-of-signal activity can be used to understand changes in the signaling as they relate to the gene CXCL9. Furthermore, this assay endpoint can be referred to as a primary readout, because this assay has produced multiple assay endpoints where this one serves a signaling function. To generalize the intended target to other relatable targets, this assay endpoint is annotated to the cytokine intended target family, where the subfamily is chemotactic factor.
# The levels of cell surface (or secreted, indicated by the prefix "s") biomarker endpoints were measured by ELISA. Overt cytotoxicity to cells in confluent adherent cultures (all systems other than the BT system) was assessed by measuring total protein levels using sulforhodamine B (SRB) staining in parallel cultures at the time of biomarker measurements, indicated as SRB endpoints. For proliferation assays for adherent cell types, individual cell types are cultured at sub-confluence and relative cell numbers quantified by SRB staining at time points optimized for each system (48 h: 3C and CASM3C systems; 72 h: BT and HDF3CGF systems; 96 h: SAg system). SRB was performed by staining cells with 0.1% SRB after fixation with 10% TCA and reading wells at 560 nm.Viability and proliferation of PBMC (T cells) was quantified by Alamar Blue reduction for the SAg and BT systems. For PBMC viability (referred to as PBMC Cytotoxicity within the assay endpoint names), cells were plated (75,000/well in a 96-well plate) and then chemical samples added for 1 h before addition of activators, SEB and TSST-1 (20 ng/mL final concentration each). Cells were incubated for 90 h. Then, Alamar Blue (20 uL/well) (Invitrogen, Cat DAL1100) was added for 6 h, and the plates were read with a fluorescence microplate reader at 546/580 nm (excitation/emission). For PBMC proliferation, cells were plated and activated as above but incubated for only 16 h prior to addition of Alamar Blue. Plates were read after 6 h.
SMILES,outcome,AC50
N#Cc1cccnc1,inactive,–
Cc1ccccc1OP(=O)(Oc1ccccc1C)Oc1ccccc1C,inactive,–
NC(=O)CCl,inactive,–
N#CCCC(Br)(C#N)CBr (stereo not given),–,36.8 µM (active)
O=S(=O)(C(Cl)(Cl)Cl)C(Cl)(Cl)Cl,–,7.75 µM (active)
Nc1c(Oc2ccccc2)cc(O)c2c1C(=O)c1ccccc1C2=O,inactive,–
Oc1cc(Cl)c(Cl)cc1Cl,inactive,–
COc1ccccc1N,inactive,–
Oc1c(Cl)cc(Cl)cc1Cl,inactive,–
O=[N+]([O-])c1ccc(Nc2ccccc2)cc1,inactive,–
CCOP(=O)(OCC)OC(=CCl)c1ccc(Cl)cc1Cl,inactive,–
Cc1cc(C(C)(C)c2ccc(O)c(C)c2)ccc1O,inactive,–
OCCN(CCO)CCO,inactive,–
Cc1ccc2nc3sc(=O)sc3nc2c1,inactive,–
O=C(O)COc1cc(Cl)c(Cl)cc1Cl,inactive,–
O=C(CCl)NCO,inactive,–
O=C(N[C@H]1CN2CCC1CC2)c1ccc2c(c1)OCCO2,inactive,–
CCC(C)(C#N)N=NC(C)(C#N)CC (stereo not given),inactive,–
C#CCOC(=O)/C=C(C)/C=C/CC(C)CCCC(C)C (stereo not given),inactive,–
CN(C)C(=S)S,–,23.1 µM (active)

SMILES,outcome,AC50
Cc1cc(Cl)ccc1OC(C)C(=O)O (stereo not given),inactive,–
Clc1cccc(Cl)c1Cl,inactive,–
Oc1c(Br)cc(Br)cc1Br,inactive,–
CCN(CC)C(=O)C(Cl)=C(C)OP(=O)(OC)OC,inactive,–
CCOC(=O)CCN(SN(C)C(=O)Oc1cccc2c1OC(C)(C)C2)C(C)C,inactive,–
Cc1ccc(OP(=O)(Oc2ccc(C)cc2C)Oc2ccc(C)cc2C)c(C)c1,inactive,–
O=C(O)C1(c2ccc3c(c2)OC[C@H](Cc2ccc(-c4ccccc4)cc2)[C@H]3O)CCCC1,–,19.9 µM (active)
[Cl][Sn]([c]1ccccc1)([c]1ccccc1)[c]1ccccc1,–,0.209 µM (active)
Nc1ccc(N)cc1,inactive,–
O=S(=O)(c1ccc(Cl)cc1)c1cc(Cl)c(Cl)cc1Cl,inactive,–
OC(Cc1ccccc1Cl)(Cn1[nH]cnc1=S)C1(Cl)CC1 (stereo not given),–,31.1 µM (active)
Oc1cccc(-c2ccccc2)c1,inactive,–
CCOP(=S)(OCC)OP(=S)(OCC)OCC,inactive,–
CCOP(=S)(OCC)SCS(=O)(=O)C(C)(C)C,inactive,–
O=C1C=CC(=O)c2ccccc21,–,6.51 µM (active)
CC(C=O)Cc1ccc2c(c1)OCO2 (stereo not given),inactive,–
Cc1ccccc1OP(=O)(Oc1ccccc1)Oc1ccccc1,inactive,–
Cc1cccc(OP(=O)(Oc2cccc(C)c2)Oc2cccc(C)c2)c1,inactive,–
O=c1oc2ccccc2c(O)c1C(CC(O)c1ccc(-c2ccc(Br)cc2)cc1)c1ccccc1 (stereo not given),–,10.5 µM (active)
CCOP(=O)(OCC)SCCSCC,inactive,–
